Sm TGR inh – qHTS Assay for the Inhibitors of Schistosoma Mansoni Peroxiredoxins | Schistosoma mansoni thioredoxin glutathione reductase (TGR), Q962Y6 | purified TGR, DTNB reduction, TNB absorbance 405 nm | Potency, µM (highest dose often 114 µM), for the others: at the highest dose activity change, negative = inhibition, usual class: inhibitors | 360,000 compounds, 3% hits; further: nearly all actives have a fitted effect of over 60% in size
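Kinetic colorimetric format: TGR-catalysed, NADPH-driven DTNB reduction monitored via TNB absorbance. Enzyme dispensed at 20 nM; compound exposure 15 min at room temperature before reaction start.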
TbPYK inhibitor – qHTS of Trypanosoma Brucei Inhibitors. TbPYK enzyme, Kinase-Glo Plus ATP luminescence, 45 min. Potency, µM (titrated, usually from 76.8 µM), for inactives: top-dose activity, negative = inhibition, most hits filed as inhibitors. pyruvate kinase (Trypanosoma brucei), Q57TT1. 410,000 compounds, 0.12% hits; further: nearly all actives have a fitted effect of over 50% in size
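T. brucei PYK with substrate was exposed to pin-transferred compounds across a concentration series, then started with 130 uM ADP (final). After 45 min at room temperature, Kinase-Glo Plus luminescence was read, normalized and curve-fitted.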
AMA1 RON2 block – qHTS for Inhibitors of AMA1-RON; Towards Development of Antimalarial Drug Lead: Primary Screen | AlphaScreen AMA1-biotinylated RON2 peptide binding | Potency, µM (doses to about 58.2 µM), for inactives: at the top dose activity change, negative = inhibition, hits mostly inhibitors | 360,000 compounds, 0.2% hits | Plasmodium falciparum AMA1 (3D7) - RON2 peptide interaction;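 further: 0% = vehicle wells and -100% = peptide control; nearly all actives have a fitted effect of over 45% in size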
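AMA1 (3D7) with his tag at 25 nM final met compounds first, then biotinylated RON2 peptide at 25 nM; detection used donor plus acceptor beads, 10 µg/mL apiece, read by AlphaScreen after 30 min at room temperature.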
RE007 growth inh – qHTS Assay for Inhibitors of the HIV-1 protein Vpr. S. pombe RE007 Vpr strain, BacTiter-Glo ATP luminescence, 24 h. 360,000 compounds, 0.21% hits. Potency, µM (top dose mostly 92.2 µM), for inactives: at the top dose activity change, negative = less growth, actives largely listed as inhibitors; active means well fitted falling curve with a large enough effect; inconclusive means small, poorly fitted or top-dose-only effect; inactive means no such curve, though single readings can be large or run the other way; further: nearly all actives have a fitted effect of over 50% in size
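Fission yeast strain RE007, carrying one chromosomally integrated HIV-1 vpr copy, was seeded at OD 0.01 in PMG+AL medium with 23 nL pinned compound. After 24 h at 30 °C and 99% humidity, viability was read by BacTiter-Glo luminescence.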
LmPK inh – qHTS Assay for Inhibitors of Leishmania Mexicana Pyruvate Kinase (LmPK). Q27686. purified LmPK, Kinase-Glo ATP luminescence, 1 h. Potency, µM (titrated, usually from 57.5 µM), for the others: at the highest dose activity change, negative = inhibition, actives largely listed as inhibitors. 290,000 compounds, 0.37% hits. AID 1721, 2009
Target sequence (Q27686 whole entry, looked up): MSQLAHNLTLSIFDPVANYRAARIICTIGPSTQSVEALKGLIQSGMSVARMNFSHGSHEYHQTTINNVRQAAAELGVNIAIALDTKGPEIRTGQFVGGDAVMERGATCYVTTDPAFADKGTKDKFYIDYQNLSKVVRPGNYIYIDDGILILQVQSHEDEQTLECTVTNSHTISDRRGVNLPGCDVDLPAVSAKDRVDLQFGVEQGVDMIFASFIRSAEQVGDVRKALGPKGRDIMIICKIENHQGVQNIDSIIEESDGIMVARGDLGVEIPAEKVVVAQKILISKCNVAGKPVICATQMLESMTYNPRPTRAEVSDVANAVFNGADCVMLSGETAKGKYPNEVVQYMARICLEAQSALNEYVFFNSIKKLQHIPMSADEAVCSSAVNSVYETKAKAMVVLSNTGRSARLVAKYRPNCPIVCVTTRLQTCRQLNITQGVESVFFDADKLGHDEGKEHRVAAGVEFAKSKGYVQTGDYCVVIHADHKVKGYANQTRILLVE
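Purified LmPK (0.1 nM) with 0.5 mM PEP and 0.1 mM ADP in imidazole buffer pH 7.2 with MgCl2/KCl, 1 h at room temperature. ATP formed was read by luciferase luminescence and normalized to no-enzyme and uninhibited controls.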
* = called active by the depositor; ? = inconclusive; . = not tested or not shown; [ ] = remark or other dose. Shown are actives, neighbours in structure and some others; about 3.2% of the full set was active somewhere. Unless noted, the call rests on the fitted dose curve; in most records, active means well fitted curve in the direction sought with a large enough effect; inconclusive means small, poorly fitted or top-dose-only effect, or another doubt; inactive means no such curve, though single readings can be large; an effect the other way counts as inactive or inconclusive. Unless noted, on the % scale 0 is the no-effect control and ±100 the full control effect; potency means the concentration at half of the fitted maximal effect.

SMILES | Sm TGR inh | TbPYK inhibitor | AMA1 RON2 block | RE007 growth inh | LmPK inh
C/C(=N\NS(=O)(=O)c1ccc(Cl)c([N+](=O)[O-])c1)c1cc2ccccc2o1 | 50µM* | 8% | 4% | -23% | 5%
COc1ccccc1CCNC(=O)C(=O)NCC(c1ccco1)S(=O)(=O)c1ccccc1 (stereo not drawn) | 35µM* | -2% | . | . | .
CCCCNC(=O)c1ccc(CS(=O)(=O)c2ccc(C)cc2)o1 | 45µM* | -17% | 0% | 4% | 2%
CC(C)C(C)NC(=O)CSc1nc2scc(-c3ccco3)c2c(=O)n1-c1ccccc1 (stereo not drawn) | 25µM* | -9% | -3% | -5% | -3%
NC(=O)c1c(NC(=O)C2CC=CCC2C(=O)O)sc2c1CCCCC2 (stereo not drawn) | 50µM* | ? | 20% | -14% | 1%
O=C(COC(=O)c1cccc(S(=O)(=O)N2CCc3ccccc32)c1)NCc1ccco1 | -30% | -4% | -5% | 22% | 6%
CCCCN(C(=S)Nc1cccc(SC)c1)C1CCN(C(C)=O)CC1 | 6% | -3% | -8% | -22% | 4%
CCOC(=O)c1cnc2ccc(C)cc2c1Nc1ccc(N2CCOCC2)cc1 | -1% | -4% | 14µM* | -20% | 0%
O=C(NCC(c1ccco1)S(=O)(=O)c1cccs1)c1ccc(C(F)(F)F)cc1 (stereo not drawn) | 4.5µM* | 8% | . | . | .
CCc1ccc(-c2nc(CS(=O)CC(=O)NCc3cccnc3)c(C)o2)cc1 (stereo not drawn) | 40µM* | -6% | -1% | 14% | -14%
CSc1ccccc1NC(=O)COC(=O)/C=C/c1ccco1 | . | 3% | -2% | -29% | .
Cc1ccc2ccc(C(Nc3cccc(C(F)(F)F)c3)c3cccnc3)c(O)c2n1 (stereo not drawn) | 2.2µM* | 3% | 78% | -1% | 8%
O=C(NCc1ccco1)C1CC(c2ccccc2C(F)(F)F)=NO1 (stereo not drawn) | 20µM* | 8% | -1% | 3% | 2%
O=C(NCCc1ccccc1)C(=O)NCC(c1ccco1)S(=O)(=O)c1cccs1 (stereo not drawn) | 20µM* | 0% | . | . | .
O=C(NCCc1ccccc1)C(c1cccs1)N(C(=O)CCl)c1ccc(Cl)cc1 (stereo not drawn) | 1.1µM* | 0% | -16% | 7% | 0%
C=CCn1c(SCC(=O)N2CCOCC2)nc2scc(-c3ccco3)c2c1=O | 4.5µM* | -15% | -29% | -13% | 3%
Cc1ccc(C(=O)NCC(c2ccco2)S(=O)(=O)c2cccs2)cc1C (stereo not drawn) | ? | 3% | . | . | .
CCCS(=O)(=O)c1nc(S(=O)(=O)c2ccc(C)cc2)c(N2CCC(O)CC2)s1 | -6% | 1% | 7% | -7% | -2%
O=C1NC(=O)N(Cc2ccccc2)C(=O)/C1=C/C=C/c1ccco1 | 6.3µM* | 6% | -27% | 1% | 5%
CCCCCC[C@@H](CCC)C(=O)O | . | 0% | . | . | .
Cc1ccc2onc(CC(=O)N3CCN(c4cccc(Cl)c4)CC3)c2c1 | -27% | -3% | . | . | .
O=C(NC(=S)NNC(=O)c1ccco1)c1ccc(Br)cc1 | 40µM* | -25% | 126% | ? | 6%
CCOc1ccccc1NC(=O)C1CCN(S(=O)(=O)c2ccc3[nH]c4c(c3c2)CCCCC4)CC1 | 5% | 4%[15.4 µM] | . | . | .
CN(C)S(=O)(=O)c1ccccc1N=C=S | 16µM* | -6% | 0% | 9% | 1%
O=C(/C=C/c1ccccc1)c1cc(Br)ccc(=O)c1O | 3.2µM* | ? | -15% | -22% | 14%
SMILES | Sm TGR inh | TbPYK inhibitor | AMA1 RON2 block | RE007 growth inh | LmPK inh
COc1ccc(NC2CCN(C3CC(=O)N(c4ccc(F)c(Cl)c4)C3=O)CC2)cc1 (stereo not drawn) | 11µM* | -12% | -10% | 6.3µM* | 3%
O=C(NC1=C(Nc2ccc(F)cc2)C(=O)c2ccccc2C1=O)c1ccc(Cl)cc1 | 22µM* | -10% | -10% | ? | -13%
CCN(C(=O)c1cc2c(Cl)nc3ccc(C)cc3c2s1)c1cc(OC)ccc1OC | 1% | -1% | . | . | .
O=C(Nc1ccccc1)C1=C(c2ccccc2)S(=O)(=O)CCS1(=O)=O | 0.25µM* | ? | 8% | 3% | -2%
COc1ccc(-c2n[nH]c(=S)n2-c2ccc(C)cc2C)cc1 | -11% | 18µM* | 62% | 7% | -2%
CCc1ccc(-c2nc(SCC(=O)NCC3CCCO3)c(-c3ccc(F)cc3)[nH]2)cc1 (stereo not drawn) | 6% | -3% | . | . | .
O=C(Nc1cc(C(F)(F)F)ccc1Cl)c1cc(S(=O)(=O)NCc2ccccc2)ccc1F | 2% | 1% | . | . | .
O=C(O)c1ccc2c(c1)C(=O)N([C@H](Cc1ccc(O)c(O)c1)C(=O)O)C2=O | 13µM* | . | . | . | .
COc1ccc2nc(-c3ccc(N)cc3)[nH]c2c1 | -3% | -12% | 9% | -7% | ?
CN(C(=S)NC(=O)c1ccc(Cl)cc1)C1CCCCC1 | 79µM* | -17% | 82% | 10% | -4%
O=C(CCS(=O)(=O)c1ccccc1)Nc1nc2ccc(F)cc2s1 | ? | 1% | 9% | 13% | .
CC(=O)NCCNc1nc2cc(-c3ccccc3CO)sc2c(=O)n1C | . | -5% | 3% | 28µM* | .
Cc1cc(C)cc(NC(=O)C2C3C=CC(O3)C2C(=O)O)c1 (stereo not drawn) | -34% | 3% | -10% | 4% | 3%
COCc1ccc(CN2CCC(C(=O)Nc3cccc(-c4cccc(Cl)c4)c3)CC2)o1 | ? | 3% | ? | 17% | -3%
Cc1nc(SC2CC(=O)N(c3ccccc3)C2=O)nc2c1CCCC2 (stereo not drawn) | -23% | -4% | -11% | -11% | -2%
N#Cc1c(C(F)(F)F)cc(-c2cccs2)nc1SCC(=O)Nc1cccc(C(F)(F)F)c1 | -1% | -7% | . | . | .
CCN(c1cccc(C)c1)S(=O)(=O)c1nnc(NC(=O)c2cccs2)s1 | 10% | -5% | . | . | .
S=c1[nH]nc(COc2ccc(Cl)cc2)n1C1CCCCC1 | -1% | ? | 10% | 2% | ?
CCc1nnc2c(N3CCN(c4cccc(C(F)(F)F)c4)CC3)nc3ccccc3n12 | 7% | 5%[15.4 µM] | . | . | .
O=C(c1ccccc1)N1CCc2cc(CNS(=O)(=O)c3ccc(Cl)s3)ccc21 | 8% | -4% | . | . | .
COc1cc2c(cc1OC)C1O[C@](CCCCN3C(=O)c4ccccc4C3=O)(C2)Oc2c1c(=O)oc1ccc(F)cc21 | 2.5µM* | . | . | . | 5%[11.5 µM]
Cc1cc(=S)cc(C)n1CCCn1ccnc1 | 11µM* | 6% | -2% | -17% | -4%
COc1ccc(-c2cc(OC(=O)c3ccccc3Cl)c3c(C)oc(C)c3c(=O)c2)cc1OC | ? | -12% | . | . | .
CN1CCc2nc(SCC(=O)Nc3cccc(F)c3)c(C#N)c(-c3cccs3)c2C1 | 20µM* | 6% | -14% | 8% | 1%

From PubChem BioAssay
